According to PubChem BioAssay (NCATS):
Several values for one entry are separate records, joined by “and”; a condition that tells them apart may be missing. Equal entries are not always repeated. Inconclusive results are not listed. Entries that show only a call come without a potency. Activity calls are given as the source filed them. Calls follow the shape of the dose curve; as a rule, active = well fitted inhibition curve with a large enough effect; inconclusive = small, poorly fitted or top-dose-only effect; inactive = flat fitted curve, though single readings scatter.

Tested on: CP192
Assay: qHTS profiling for inhibitors of Plasmodium falciparum proliferation (AID 504749); also: nearly all actives have a fitted effect of over 60% in size
Settings: P. falciparum in erythrocytes, SYBR Green DNA, 72 h; series mostly up to 28.7 µM
Outline: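 Each compound contacts P. falciparum-infected red blood cells for 72 h at 37 C; lysis buffer (Tris, EDTA, saponin, Triton X, SYBR Green I) is added and fluorescence measured next morning; values normalized to controls.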
Potency is read from the fitted curve at half-maximal effect.

Compound	Potency
CCC1(c2ccccc2)CCC(=O)NC1=O (stereo unspecified)	inactive
C[N+]1(CCC(C(N)=O)(c2ccccc2)c2ccccc2)CCCCC1	inactive
CCC(=O)O[C@H]1CC[C@H]2[C@@H]3CCC4=CC(=O)CC[C@]4(C)[C@H]3CC[C@]12C	inactive
OC(c1ccccc1)(c1ccccc1)C1CCNCC1	inactive
CC(C)[N+](C)(CCC(C(N)=O)(c1ccccc1)c1ccccc1)C(C)C	inactive
Cc1ncc2n1-c1ccc(Cl)cc1C(c1ccccc1F)=NC2	inactive
Cc1ccc(N=CN(C)C=Nc2ccc(C)cc2C)c(C)c1	inactive
CC(C)NCC(O)c1ccc(N)c(C#N)c1 (stereo unspecified)	inactive
CNC(=O)Oc1cccc2ccccc12	inactive
CCNc1nc(Cl)nc(NCC)n1	inactive
CC[n+]1c(-c2ccccc2)c2cc(N)ccc2c2ccc(N)cc21	190 nM (active) and 426 nM (active)
CCCCCCCCCCCC[N+](C)(C)CCOc1ccccc1	9.53 µM (active)
CCOC(=O)NC(O)C(Cl)(Cl)Cl (stereo unspecified)	inactive
CCN(Cc1ccc(Cl)nc1)/C(=C/[N+](=O)[O-])NC	inactive
C[C@H]1C(=O)O[C@@H]2CCN3CC=C(COC(=O)[C@](C)(O)[C@]1(C)O)[C@H]23	inactive
Oc1c(Br)cc(Br)cc1Br	inactive

Compound	Potency
C[C@]12CC[C@H]3[C@@H](CC=C4C[C@@H](O)CC[C@@]43C)[C@@H]1CC[C@@H]2O	inactive
COP(=O)(OC)C(O)C(Cl)(Cl)Cl (stereo unspecified)	inactive
CCN(CC)C(C)C(=O)c1ccccc1 (stereo unspecified)	inactive
COP(=O)(OC)OC=C(Cl)Cl	inactive
CNC(=O)NC(O)C(Cl)(Cl)Cl (stereo unspecified)	inactive
NC(=O)CN1CCCC1=O	inactive
CCC1(CC)C(=O)NC(=O)NC1=O	inactive
O=c1n(Cl)c(=O)n(Cl)c(=O)n1Cl	inactive
CC(C)C(Br)C(=O)NC(N)=O (stereo unspecified)	inactive
CN(C)C(=S)SSC(=S)N(C)C	3.79 µM (active)
COP(=S)(OC)Oc1ccc(Sc2ccc(OP(=S)(OC)OC)cc2)cc1	inactive
NCc1cccnc1	inactive
COc1ccc(C(=O)N2CCCC2=O)cc1	inactive
c1ccc2nc(N3CCNCC3)ccc2c1	inactive
CC(C)(C)OC(=O)c1ncn2c1[C@@H]1CCCN1C(=O)c1c(Br)cccc1-2	inactive
